# Reference: PubChem BioAssay
# Columns and labels:
# [1] = test system: Human papillomavirus type 1a protein E7 (residues 44-93); assay: small molecules binding HPV E7 44-93 – biochemical, small-molecule microarray, residues 44-93, 635 nm fluorescence, primary screen (AID 1108); conditions: fluorescence 635 nm, higher = more signal;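 further: E7 fragment applied at 1 µg/mL in TBST for 1 h at 4 C; score combines spot fluorescence with its signal to noise ratio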
# [2] = hepatitis C replication reporter changes, two-sided – Huh7 cells, luciferase reporter, HCV replication inhibitor project, primary screen (AID 1109); conditions: Huh7 HCV replicon luciferase reporter, 48 h; higher = more signal;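 further: huh7 hepatoma cells harbouring a luciferase neomycin HCV replicon reporter; luciferase luminescence as measure of HCV replicon replication; test concentration not given here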
# [3] = biological target: Left-right determination factor 2 (Homo sapiens) (UniProt O00292); assay: small molecules binding LEFTY2 protein – biochemical, small-molecule microarray, 635 nm fluorescence scan, primary screen (AID 1110); conditions: higher = more signal
# Left-right determination factor 2 (Homo sapiens), sequence (O00292 whole entry, looked up): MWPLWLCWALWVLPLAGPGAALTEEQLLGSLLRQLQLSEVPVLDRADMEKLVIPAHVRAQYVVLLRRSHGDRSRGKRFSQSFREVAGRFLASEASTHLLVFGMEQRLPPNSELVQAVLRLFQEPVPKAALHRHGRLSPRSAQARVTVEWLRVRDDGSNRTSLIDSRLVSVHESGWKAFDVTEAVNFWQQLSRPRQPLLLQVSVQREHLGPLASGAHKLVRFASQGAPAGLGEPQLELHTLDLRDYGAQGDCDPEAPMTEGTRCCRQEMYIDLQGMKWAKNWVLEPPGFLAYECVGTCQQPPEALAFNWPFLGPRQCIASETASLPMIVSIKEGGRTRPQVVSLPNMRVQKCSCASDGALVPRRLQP
# [4] = biological target: Calmodulin-1 (Homo sapiens) (UniProt P0DP23); assay: small molecules binding calmodulin-1 with EGTA – biochemical, small-molecule microarray, Cy5-labelled CALM1, profiling panel (AID 1111); conditions: Cy5-CALM1 binding fluorescence, higher = more signal;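 further: labelled calmodulin applied in Tris saline Tween buffer holding calcium plus EGTA and DTT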
# [5] = biological target: Calmodulin-1 (Homo sapiens) (UniProt P0DP23); assay: small molecules binding Ca-loaded calmodulin-1 – biochemical, small-molecule microarray, Cy5-labelled CALM1, plus calcium, artefact control for SMM control-protein annotation, profiling panel (AID 1112); conditions: Cy5-CALM1 binding fluorescence, higher = more signal;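 further: score merges spot fluorescence with signal to noise from triplicate slides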
# [6] = probe aWnt5a binding to arrayed compounds – biochemical, biotinylated probe, 635/667 nm fluorescence, primary screen (AID 1113); conditions: small-molecule microarray, higher = more signal;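 further: score merges 667 nm fluorescence intensity with signal-to-noise per printed feature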
# [7] = probe aShh binding to arrayed compounds – biochemical, biotinylated probe, 635/667 nm fluorescence, primary screen (AID 1114); conditions: small-molecule microarray, higher = more signal;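 further: probe is biotin-labelled aShh protein from a stem cell growth factor screen; measures binding of labelled protein to compounds printed on the slide; score merges feature fluorescence at 667 nm with signal-to-noise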
# [8] = probe aNog binding to arrayed compounds – biochemical, biotinylated probe, 635/667 nm fluorescence, primary screen (AID 1115); conditions: small-molecule microarray, higher = more signal;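 further: probe is biotinylated aNog protein used at 0.15 µg/mL for 1 h at 4 C; z-score combines 667 nm fluorescence of each spot with its signal to noise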
# [9] = biological target: Torsin-1A-interacting protein 1 (Homo sapiens) (UniProt Q5JTV8); assay: compound microarray binding of lysate hLAP1 – cell lysate, small-molecule microarray, COS7 lysate, 635/667 nm fluorescence, primary screen (AID 1116); conditions: 635 nm fluorescence, higher = more signal
# Torsin-1A-interacting protein 1 (Homo sapiens), sequence (Q5JTV8 whole entry, looked up): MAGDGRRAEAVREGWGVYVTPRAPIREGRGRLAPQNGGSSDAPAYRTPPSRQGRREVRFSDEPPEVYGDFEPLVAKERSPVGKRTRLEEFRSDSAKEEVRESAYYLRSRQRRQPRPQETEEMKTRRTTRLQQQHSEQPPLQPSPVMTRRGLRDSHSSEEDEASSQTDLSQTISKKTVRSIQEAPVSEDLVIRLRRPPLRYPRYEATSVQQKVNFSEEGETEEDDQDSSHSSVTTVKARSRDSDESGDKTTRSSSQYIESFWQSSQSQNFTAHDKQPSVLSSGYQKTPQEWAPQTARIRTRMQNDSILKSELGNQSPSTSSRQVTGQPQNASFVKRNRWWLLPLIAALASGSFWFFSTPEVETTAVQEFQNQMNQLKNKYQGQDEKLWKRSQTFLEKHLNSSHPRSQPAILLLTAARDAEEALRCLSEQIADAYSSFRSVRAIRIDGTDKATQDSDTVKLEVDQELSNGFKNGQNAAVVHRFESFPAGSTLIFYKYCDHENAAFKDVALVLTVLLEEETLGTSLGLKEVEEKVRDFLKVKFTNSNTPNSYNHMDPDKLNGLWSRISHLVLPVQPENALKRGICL
# [10] = biological target: Alpha-bungarotoxin (Bungarus multicinctus) (UniProt P60615); assay: compounds binding labelled alpha-BTX control protein – biochemical, small-molecule microarray, Alexa647 label, 635/667 nm fluorescence, artefact control for SMM control protein annotation, profiling panel (AID 1117); conditions: alpha-BTX-A647 binding fluorescence, higher = more signal
# Alpha-bungarotoxin (Bungarus multicinctus), sequence (P60615 whole entry, looked up): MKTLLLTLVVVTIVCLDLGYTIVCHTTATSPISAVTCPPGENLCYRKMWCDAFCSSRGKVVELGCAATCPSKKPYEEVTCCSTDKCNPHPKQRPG
SMILES,composite z-score [1],z-score [2],composite z-score [3],composite z-score [4],composite z-score [5],composite z-score [6],composite z-score [7],composite z-score [8],composite z-score [9],composite z-score [10]
COc1ccc([Si](C)(C)[C@@H]2[C@@H](CC(=O)N3Cc4ccccc4C[C@H]3CO)O[C@]3(C(=O)N(Cc4ccc(N5C(=O)c6cccc7cccc5c67)cc4)c4ccccc43)[C@H]2C)cc1,1.35,-3.96,0.987,0.318,-0.512,-0.0585,0.0952,0.251,1.04,0.964
C=CCNC(=O)[C@@H]1[C@H]2C(=O)O[C@H](c3ccccc3)[C@H](c3ccccc3)N2[C@H](c2ccccc2OCCO)[C@@]12C(=O)Nc1ccc(C#CCCO)cc12,-0.489,-0.364,1.2,0.142,-0.0836,-0.147,-0.273,-0.0965,0.544,0.0913
COC(=O)[C@@H]1N=C(c2ccc(OCCCO)cc2)O[C@@H]1C,0.783,2.62,0.309,-0.226,-1.2,-0.148,0.233,-0.356,1.71,-0.294
COC(=O)[C@@]1(Cc2ccccc2)[C@H]2c3cc(C(=O)N4CCCC4)n(CCc4ccccn4)c3C[C@H]2CN1C(=O)c1ccccc1,1.43,-1.65,-0.204,2.13,0.842,-0.0776,-0.353,1.84,2.53,0.298
CC(C)C(CO)N1C(=O)[C@@H]2[C@H]3C(=O)OCC=C[C@H]3OC23C=CCN(c2ccc(Cl)cc2)C(=O)[C@@H]13 (stereo not given in full),-0.0683,-0.665,-0.433,-0.871,-0.499,-0.1,0.0278,-0.196,-0.344,-1.17
CCCCC(CC)C(O)C1C=CC2C(=O)N(c3ccccc3)C(=O)C2N1Nc1ccccc1F (stereo not given),1.41,-0.508,-0.285,0.0117,-0.264,0.0768,0.341,1.1,0.928,-0.176
[N-]=[N+]=Nc1ccccc1[C@@H]1OC(c2ccc(OCCCO)cc2)=N[C@]1(Cc1ccccc1)C(=O)N1CCCCC1,1.46,-2.57,0.0418,1.43,0.748,0.0484,0.337,1.37,1.57,1.25
CCCC=C(CCC)[C@@H](NC(=O)c1cccs1)c1ccc(C(=O)OC)cc1,0.805,-0.122,0.698,0.318,-0.276,1.34,2.03,2.91,0.406,0.159
CCCCNC(=O)c1ccc(C#CC(C)(C)C)c(OC(C)=O)c1,0.845,-0.196,0.806,0.0614,-0.526,-0.159,-0.117,-0.256,0.5,0.608
COc1cc2c(cc1O)C(c1cccs1)N(Cc1cc3c(cc1Br)OCO3)CC2 (stereo not given),1.48,-2.05,0.236,1.88,0.602,-0.0286,0.23,1.03,1.14,2.08
CC(C)C(CO)N1C(=O)[C@@H]2C3C(=O)OCCC/C=C\[C@H]3OC23C=CCN(c2ccc4ccccc4c2)C(=O)[C@@H]13 (stereo not given in full),-0.812,-1.23,-1.43,-0.14,-0.132,-0.0405,-0.0822,0.117,-0.427,-0.287
CCCCC(CC)C(O)C1C=CC2C(=O)N(C)C(=O)C2N1Nc1ccccc1 (stereo not given),1.4,-0.813,-0.303,1.29,0.583,-0.0721,0.0181,0.558,0.466,1.34
CCCCCN1CC=CC23O[C@@H]4/C=C\CCC(C)OC(=O)C4[C@H]2C(=O)N(C(CO)C(C)C)[C@@H]3C1=O (stereo not given in full),-0.333,-1.64,-0.214,-0.983,-0.876,-0.172,-0.469,-0.463,0.163,0.0325
O=C1[C@H]2C=C(I)[C@H](C[C@@H]2OCCOCCO)[C@@]12CO2,0.496,-2.21,0.547,-0.315,-0.876,-0.26,-0.243,0.101,0.269,-0.0432
COCCOC(=O)N1C(=O)[C@@]2(c3cc(C#CC4=CCCCC4)ccc31)[C@H](c1ccccc1OCCO)N1[C@H](c3ccccc3)[C@H](c3ccccc3)OC(=O)[C@H]1[C@@H]2C(=O)N1CCN(c2ncccn2)CC1,1.28,-2.1,0.718,0.501,0.466,-0.206,0.0048,-0.404,0.0174,0.511
CC(C)c1ccc(NN2C(C(O)c3ccc(C#N)cc3)C=CC3C(=O)N(c4ccccc4)C(=O)C32)cc1 (stereo not given),1.44,-0.882,-0.109,2.28,1.01,-0.0405,0.19,1.97,1.35,1.85
CCOC(=O)C[C@H]1[C@H](OC(=O)c2ccccc2-c2ccccc2)[C@@H](NC(=O)c2ccc3ccccc3n2)c2cc(OCCCO)ccc2N1C(=O)Cc1ccc(OC)cc1,0.345,-2.09,0.414,-0.216,-0.224,-0.124,-0.182,-0.147,0.781,0.365
